Experimental data from PubChem BioAssay (NCI).
Values joined by “and” are separate entries in the source; they are usually repeats but may differ in a detail not shown here. Identical values can stand only once. Compounds without any hit were thinned out: in the full panel of roughly 83,000, 20% have a hit.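 Cells were grown in 96-well plates and exposed to the test compound at a single concentration for 48 hours; results are reported as percent growth, with values below 10 considered active.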 Active and inactive are the calls of the source.

Test system: HL-60(TB) leukemia
Experiment: NCI-60 one-dose screen, 48 h (100 = growth as untreated, 0 = no growth, -100 = all killed)
Details: 10 µM unless noted

| SMILES | growth |
| --- | --- |
| c1ccc2c(N3CCCCC3)ncnc2c1 | 51.5% (inactive) |
| Cc1ccc2c(C(C[N+](=O)[O-])c3ccccc3F)c(-c3ccccc3)[nH]c2c1 (centres undefined) | 27.3% (inactive) |
| [2H]c1nc(Nc2ncc3cc(C(=O)N(C)C)n(C4CCCC4)c3n2)c([2H])c([2H])c1N1C([2H])([2H])C([2H])([2H])NC([2H])([2H])C1([2H])[2H] | 14.6% (inactive) |
| Cc1onc(-c2ccccc2)c1C(=O)N/N=C/c1cc(Cl)cc(Cl)c1O | 15.7% (inactive) |
| O=C1NCCC12CCN(c1c(Cl)cncc1-c1ccc(O)cc1)CC2 | 102% (inactive) |
| COC(=O)/C=C/c1cc(OC(C)=O)c2c(c1)[C@@H](C(=O)OC)[C@H](c1ccc(OC(C)=O)c(OC(C)=O)c1)O2 | -42.8% (active) |
| COc1ccc(-c2nn(-c3ccc(Cl)cc3)cc2-c2nc3ccccc3[nH]2)cc1 | 114% (inactive) |
| CN(C)CCNc1nc2c3cc(Cl)ccc3nn2c2ccccc12 | 56.1% (inactive) |
| CCOC(=O)C1(Cc2ccccc2)CCN(Cc2cccc(OC)c2O)CC1 | -11.6% (active) |
| NC(=S)N/N=C(\c1ccc(Br)cc1)C1CC1 | 65.6% (inactive) and 64.8% (inactive) |
| CC(=O)N1c2ccccc2NC2=C(C(=O)N(C)C2(C)C)C1C (centres undefined) | 7.5% (active) |
| Cc1nssc1=S | 106% (inactive) |
| C=C1c2c(C)nn(-c3ccc(OC)cc3)c2N(C)C23C[C@@H]1C1(C)c4c(C)nn(-c5ccc(OC)cc5)c4N(C)C(C)(C[C@H]12)C3 (some centres undefined) | -2.21% (active) |
| Ic1ccc2[nH]cc(SSc3c[nH]c4ccc(I)cc34)c2c1 | -21.7% (active) |
